# CRFBP-R2 block: blocks CRF-induced signaling of the CRF-BP/CRF-R2 complex; HEK293 CRF-R2/CRF-BP, CRF-induced calcium fluorescence; inhibition, % at 11.8 µM; actives 0.59% (n = 350,000); AID 588475;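 active means inhibition of the ligand-induced calcium signal above about 50% at the single tested concentration, limit read from the data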
# TLR4-MyD88 BLA: TLR4-MyD88 interaction inhibition in cells; AID 861; actives 0.18% (n = 200,000); HeLa CL3-4 TLR4/MyD88 BLA complementation, FRET ratio; inhibition, % at 8.4 µM; O00206+Q99836; in the data active means inhibition above about 25%;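 further: 0% = vehicle and 100% = reference inhibitor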
# HTR2A ag: agonists of mouse serotonin 5-HT2A receptor (HTR2A) | P35363 | CHO-K1 mHTR2A beta-arrestin complementation, luminescence; percent of 30 µM serotonin response | activation, % at 7.6 µM | actives 0.66% (n = 360,000) | AID 624169;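 active means activation above a run cutoff, the mean activation of all tested compounds plus 3 SD, cut at about 14% in these data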;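 further: 0% = plate median of compound wells and 100% = 30 µM serotonin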
# Target sequence (P35363 whole entry, looked up): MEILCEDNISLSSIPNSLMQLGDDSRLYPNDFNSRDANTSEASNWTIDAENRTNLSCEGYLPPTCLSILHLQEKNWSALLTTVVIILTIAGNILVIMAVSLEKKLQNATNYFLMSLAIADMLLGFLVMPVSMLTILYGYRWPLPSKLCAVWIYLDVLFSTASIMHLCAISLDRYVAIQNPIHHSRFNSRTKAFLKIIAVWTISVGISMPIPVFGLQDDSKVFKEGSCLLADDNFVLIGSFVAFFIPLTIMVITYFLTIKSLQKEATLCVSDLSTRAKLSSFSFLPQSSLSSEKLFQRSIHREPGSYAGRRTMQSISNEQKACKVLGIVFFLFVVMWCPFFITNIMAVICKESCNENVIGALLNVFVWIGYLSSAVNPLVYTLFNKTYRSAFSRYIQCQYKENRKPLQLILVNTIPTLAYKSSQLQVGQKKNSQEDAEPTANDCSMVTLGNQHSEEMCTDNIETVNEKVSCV
# TLR9-MyD88 inh: TLR9-MyD88 interaction inhibition; CHO BLA complementation TLR9-MyD88, CCF4 FRET ratio; inhibition, % at 4.98 µM; actives 0.21% (n = 340,000);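 active means inhibition above the mean over all tested compounds plus 3 SD, cut at about 21% in these data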;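 further: 0% = DMSO only wells and 100% = clavulanate BLA inhibitor control wells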
# ABHD5 PLIN5 PPI: ABHD5-PLIN5 protein interaction inhibition | AID 602281 | Q00G26+Q8WTS1 | Split G. princeps luciferase complementation, luminescence, 4 h | actives 0.78% (n = 360,000) | inhibition, % at 4 µM;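 active means inhibition above the mean inhibition across every tested compound plus 3 SD, cut at about 22% in these data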;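 further: 0% = DMSO only wells and the 100% control is not disclosed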
# NOD2 RIPK2 PPI: NOD2-RIPK2 protein interaction inhibition; CHO BLA complementation NOD2-RIPK2, CCF4 ratio; inhibition, % at 4.98 µM; actives 0.38% (n = 360,000); AID 624267; in the data active means inhibition above about 21%;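 further: 0% = vehicle only and 100% = reference blocker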
# * hit, by the source's call; . = no result given. Rows were chosen to be rich in hits. Some 2.4% of all compounds tested hit in one or more screens of this group.
SMILES,CRFBP-R2 block,TLR4-MyD88 BLA,HTR2A ag,TLR9-MyD88 inh,ABHD5 PLIN5 PPI,NOD2 RIPK2 PPI
COCCCn1cc(CN2CC(N3CCN(CCO)CC3)CS2(=O)=O)nn1 (stereo not drawn),.,.,-1,.,-1,12
COC1OC(c2ccccc2)=C(c2cnc(N)nc2)c2ccc(F)cc21 (stereo not drawn),.,.,-3,.,2,-13
Cc1cc2c(cc1S(=O)(=O)N(C)c1ccccc1)n(C)c(=O)n2C,-5,.,1,4,0,-11
CCC(=O)Nc1cc(Cl)ccc1N1CCN(C(=O)CC)CC1,81*,9,0,4,-3,1
COc1ccc(-c2nc3ccc(Cl)cn3c2Cc2cccc(F)c2)cc1OC,.,.,0,.,0,7
CCCCn1nnnc1C(c1ccccc1)N1CCN(c2ncccc2C(F)(F)F)CC1 (stereo not drawn),.,.,6,.,4,-5
CC(OC(=O)/C=C/c1cccs1)C(=O)Nc1ccc(S(N)(=O)=O)cc1 (stereo not drawn),-3,4,-2,-1,-4,-8
COc1ccc(C#Cc2c(-c3ccccc3)n(-c3ccccc3)c3ccc(CO)cc23)cc1,118*,.,5,1,-27,-7
CC1C(=O)C(C)C(c2cccs2)NC1c1cccs1 (stereo not drawn),57*,-3,-2,-3,-2,-11
O=[N+]([O-])c1ccc(O)c(Nc2ncnc3ccc(Br)cc23)c1,66*,-8,0,-3,-1,9
COC(=O)C1CCN(C(=O)COC(=O)c2cc([N+](=O)[O-])ccc2N2CCOCC2)CC1,105*,.,10,5,1,5
CCOC(=O)/C=C/C(=O)Nc1cc(S(=O)(=O)Nc2ccc(OC)cc2)ccc1N1CCOCC1,-3,.,-1,-5,22*,6
CCCN1C(=O)S/C(=C\c2ccc(N3CCOCC3)cc2C)C1=O,.,-10,.,.,.,.
Nc1nnc(SCC(=O)c2ccc([N+](=O)[O-])cc2)s1,12,-1,-1,6,-10,-9
NC(Cc1ccccc1)c1csc(Nc2nncc3ccccc23)n1 (stereo not drawn),.,.,3,.,-3,15
Cc1cccc(C)c1OCC(=O)Nc1oc(-c2ccccc2)c(-c2ccccc2)c1C#N,107*,-9,-1,2,-5,-5
Cc1cccc(C(=O)OCC(=O)Nc2c(C)nn(-c3ccccc3)c2C)c1O,-8,.,5,-3,6,2
COC(=O)[C@]12CCCCC=C1N(CCc1ccc(OC)c(OC)c1)C(=O)[C@H](CC(=O)NCc1cccs1)C2,.,.,1,.,5,0
COc1ccc(N=C2NC(=O)/C(=C\C=C\c3ccco3)S2)cc1,2,-9,-1,2,22*,-1
COc1ccc(CN2C[C@@H](CO)O[C@@H](n3cnc4c(NCCN(C)C)ncnc43)C2)cc1,.,.,3,.,17,-20
Cc1noc(C)c1NC(=O)N(C)C[C@@H]1Oc2cc(Br)ccc2S(=O)(=O)N([C@H](C)CO)C[C@@H]1C,28,.,0,5,1,4
COC(=O)c1cccnc1-n1c(=O)c2cccnc2n(Cc2cccc([N+](=O)[O-])c2)c1=O,1,-6,-4,9,-5,-14
COc1ccc(CN(Cc2cc3cc(C)ccc3[nH]c2=O)C(=O)N(C)C)cc1,-17,1,-2,10,-5,-9
NCC[C@H](O)C(=O)N[C@@H]1C[C@H](N)[C@@H](O[C@H]2O[C@H](CN)[C@@H](O)[C@H](O)[C@H]2O)[C@H](O)[C@H]1O[C@H]1O[C@H](CO)[C@@H](O)[C@H](N)[C@H]1O,64*,-7,1,-8,-5,-7
O=C(c1ccc(Cl)c(Cl)c1)c1cc(-c2ccccn2)c(N2CCOCC2)s1,1,22,-5,11,2,24*
SMILES,CRFBP-R2 block,TLR4-MyD88 BLA,HTR2A ag,TLR9-MyD88 inh,ABHD5 PLIN5 PPI,NOD2 RIPK2 PPI
Cc1sc2ncnc(Sc3ccccc3C(=O)Nc3ccc(C#N)cc3)c2c1C,61*,7,0,-8,-3,-4
COc1ccccc1Cc1c(-c2ccco2)nc2cc(C)c(Br)c(C)n12,.,.,-6,.,58*,-12
OCC[C@@H]1C[C@H](O)[C@@H](O)[C@@]2(Cc3ccccc3CO2)O1,3,.,2,-3,-2,-2
O=C1N=c2ccccc2=C1c1sc(=S)n(NC(=O)c2cccc(O)c2)c1O,65*,-12,1,-9,-9,-2
Oc1cc(O)c(CN2CCOCC2)cc1CN1CCOCC1,12,.,0,5,22*,-1
CC12CN(C(=O)c3ccc([N+](=O)[O-])cc3)CC(C)(CN(C(=O)c3ccc([N+](=O)[O-])cc3)C1)C2=O,-1,.,.,.,.,.
c1ccc(COc2cccc(-c3cc4nc(NCc5cccs5)ccn4n3)c2)cc1,.,.,-3,.,-11,1
O=C(CCN1C(=O)c2ccccc2S1(=O)=O)Nc1ccccc1,13,-1,-3,-5,-10,-2
O=C(O)C1OC1(c1ccccc1Cl)c1ccccc1Cl (stereo not drawn),69*,.,0,-10,-2,-14
COc1ccc(/C=C/C(=O)NC(=S)Nc2ccc(S(=O)(=O)Nc3cc(OC)ncn3)cc2)cc1,58*,-1,0,.,-2,-8
CCN(CC)c1ccc(C(=O)NNC(=O)CCNC(=O)c2ccccc2)cc1,-6,.,-2,0,-12,-12
COc1ccc(CN2CCC2(C)C(=O)Nc2cccc(NS(C)(=O)=O)c2)c2ccccc12 (stereo not drawn),.,.,10,.,4,3
O=C(COc1ccc(Cl)cc1Cl)Nc1ccccc1F,125*,.,4,2,-3,-13
COC(=O)[C@]12CCCCC=C1N(Cc1cccc3ccccc13)C(=O)[C@H](CC(=O)N1CCN(C(=O)C3CC3)CC1)C2,.,.,-4,.,9,14
COc1ccc(-c2oc3c(c2C#CCCCCO)C(OCCO)CC3)cc1 (stereo not drawn),.,.,-1,.,-2,-6
Cc1nc2cc(C(=O)NCc3ccc4c(c3)OCO4)ccc2n1-c1ccc(Br)cc1,65*,-1,-4,1,-4,-6
CC1=C(c2ccccc2)C(O)(c2ccccc2)C(C)C1=O (stereo not drawn),59*,.,1,-8,7,-10
COC(=O)[C@]12CCCCC=C1N(CCC1=CCCCC1)C(=O)[C@H](CC(=O)N1CCC(c3ccccc3)CC1)C2,.,.,-3,.,-7,-4
O=C(CNS(=O)(=O)c1cccs1)NCCc1ccc(Cl)cc1,56*,.,2,-14,-6,3
c1ccc(C(c2nnnn2C2CCCC2)N2CCN(c3nc4ccccc4s3)CC2)cc1 (stereo not drawn),21,-13,5,12,-3,-5
O=C(CN1CCOCC1)Nc1nc(-c2ccc3c(c2)CCN3S(=O)(=O)c2ccccc2)cs1,32,-4,15*,-6,6,6
CC1=CC(C)(C)N2C(=O)C3(C(C#N)=C(N)Oc4cc(O)ccc43)c3c(C)c(C)cc1c32 (stereo not drawn),66*,10,5,-8,-12,-4
CCCCNC(=O)C1C(c2ccc(C(F)(F)F)cc2)=Nc2ccccc2N1C(=O)C1CCN(C(C)=O)CC1 (stereo not drawn),.,.,1,.,-3,-1
